Experimental data reported in the supplement of paper PMC12819154, “High-throughput peptide-centric local stability assay extends protein–ligand identification to membrane proteins, tissues and bacteria” (Nature Structural & Molecular Biology, 2025).

Compound: CN[C@@H]1C[C@H]2O[C@@](C)([C@@H]1OC)n1c3ccccc3c3c4c(c5c6ccccc6n2c5c31)C(=O)NC4 [staurosporine]
Test: log2 fold change of tryptic peptide abundance, ligand vs vehicle (limited proteolysis) (log2 ratio); higher = more trypsin-susceptible (destabilized)
Details: ligand concentration: 20 uM; sample: mouse liver crude lysate; replicate design: treated separately

UniProt O35492, sequence (O35492 whole entry): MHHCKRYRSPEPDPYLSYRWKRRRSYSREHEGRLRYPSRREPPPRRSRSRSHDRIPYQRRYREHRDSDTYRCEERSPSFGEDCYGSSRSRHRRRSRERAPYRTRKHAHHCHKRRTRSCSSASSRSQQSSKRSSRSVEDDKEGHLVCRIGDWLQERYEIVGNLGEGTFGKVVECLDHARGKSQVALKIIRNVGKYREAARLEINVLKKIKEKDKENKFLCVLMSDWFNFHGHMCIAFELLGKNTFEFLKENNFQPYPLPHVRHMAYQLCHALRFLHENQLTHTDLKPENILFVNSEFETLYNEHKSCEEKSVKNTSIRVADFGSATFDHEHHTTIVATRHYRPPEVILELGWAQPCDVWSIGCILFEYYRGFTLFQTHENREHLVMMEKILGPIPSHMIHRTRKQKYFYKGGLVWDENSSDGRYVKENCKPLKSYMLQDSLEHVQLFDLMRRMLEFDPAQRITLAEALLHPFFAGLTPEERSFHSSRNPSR
UniProt Q62120, sequence (Q62120 whole entry): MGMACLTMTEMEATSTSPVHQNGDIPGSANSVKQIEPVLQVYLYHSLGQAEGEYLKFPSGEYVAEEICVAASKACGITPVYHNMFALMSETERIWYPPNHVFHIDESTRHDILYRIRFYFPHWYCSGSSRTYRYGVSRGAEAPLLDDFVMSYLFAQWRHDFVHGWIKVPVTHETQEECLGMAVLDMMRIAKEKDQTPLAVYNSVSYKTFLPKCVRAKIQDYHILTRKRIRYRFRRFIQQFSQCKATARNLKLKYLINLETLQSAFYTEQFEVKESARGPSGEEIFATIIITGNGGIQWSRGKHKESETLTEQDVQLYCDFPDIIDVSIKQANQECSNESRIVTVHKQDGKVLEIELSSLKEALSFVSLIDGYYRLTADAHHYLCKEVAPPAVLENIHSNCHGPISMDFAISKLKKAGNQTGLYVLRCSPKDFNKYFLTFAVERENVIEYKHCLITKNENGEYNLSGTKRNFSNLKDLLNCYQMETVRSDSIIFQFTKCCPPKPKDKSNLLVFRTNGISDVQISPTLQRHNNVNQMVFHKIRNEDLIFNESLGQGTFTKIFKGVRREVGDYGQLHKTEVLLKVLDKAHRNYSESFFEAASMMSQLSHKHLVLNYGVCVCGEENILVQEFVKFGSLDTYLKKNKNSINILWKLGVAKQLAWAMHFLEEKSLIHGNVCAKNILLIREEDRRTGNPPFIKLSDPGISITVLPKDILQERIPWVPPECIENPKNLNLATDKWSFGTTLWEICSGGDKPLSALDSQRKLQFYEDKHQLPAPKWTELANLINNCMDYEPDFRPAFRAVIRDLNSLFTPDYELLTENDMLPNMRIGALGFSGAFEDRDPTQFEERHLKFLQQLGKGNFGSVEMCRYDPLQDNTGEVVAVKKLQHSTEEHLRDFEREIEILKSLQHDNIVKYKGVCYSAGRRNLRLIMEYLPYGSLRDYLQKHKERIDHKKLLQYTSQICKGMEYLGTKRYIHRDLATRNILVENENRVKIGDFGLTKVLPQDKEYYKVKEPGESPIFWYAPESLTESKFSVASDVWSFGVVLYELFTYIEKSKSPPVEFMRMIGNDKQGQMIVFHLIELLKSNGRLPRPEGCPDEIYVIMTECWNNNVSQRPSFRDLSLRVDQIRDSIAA
UniProt Q9D710, sequence (Q9D710 whole entry): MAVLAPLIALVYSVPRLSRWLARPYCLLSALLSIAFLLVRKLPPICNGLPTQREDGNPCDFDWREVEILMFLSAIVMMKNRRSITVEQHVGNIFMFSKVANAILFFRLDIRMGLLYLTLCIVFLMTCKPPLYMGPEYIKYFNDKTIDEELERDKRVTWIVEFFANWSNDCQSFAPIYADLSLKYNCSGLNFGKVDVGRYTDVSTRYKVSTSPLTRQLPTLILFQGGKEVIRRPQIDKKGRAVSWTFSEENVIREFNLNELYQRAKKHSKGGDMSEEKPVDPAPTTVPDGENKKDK
UniProt Q9Z1R3, sequence (Q9Z1R3 whole entry): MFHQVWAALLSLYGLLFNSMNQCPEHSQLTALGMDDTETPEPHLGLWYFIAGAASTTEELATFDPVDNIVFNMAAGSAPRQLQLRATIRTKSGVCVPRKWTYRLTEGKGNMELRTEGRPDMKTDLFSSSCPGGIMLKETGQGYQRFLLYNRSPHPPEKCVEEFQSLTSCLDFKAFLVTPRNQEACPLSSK
UniProt Q9DCQ2, sequence (Q9DCQ2 whole entry): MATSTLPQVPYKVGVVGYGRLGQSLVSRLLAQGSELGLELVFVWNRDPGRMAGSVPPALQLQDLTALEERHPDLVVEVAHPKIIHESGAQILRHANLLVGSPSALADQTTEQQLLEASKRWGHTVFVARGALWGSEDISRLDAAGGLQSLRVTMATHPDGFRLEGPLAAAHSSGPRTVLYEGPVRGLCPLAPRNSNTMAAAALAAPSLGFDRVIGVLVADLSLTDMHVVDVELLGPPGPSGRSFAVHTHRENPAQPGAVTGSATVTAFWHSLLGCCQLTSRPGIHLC
UniProt Q7TT50, sequence (Q7TT50 whole entry): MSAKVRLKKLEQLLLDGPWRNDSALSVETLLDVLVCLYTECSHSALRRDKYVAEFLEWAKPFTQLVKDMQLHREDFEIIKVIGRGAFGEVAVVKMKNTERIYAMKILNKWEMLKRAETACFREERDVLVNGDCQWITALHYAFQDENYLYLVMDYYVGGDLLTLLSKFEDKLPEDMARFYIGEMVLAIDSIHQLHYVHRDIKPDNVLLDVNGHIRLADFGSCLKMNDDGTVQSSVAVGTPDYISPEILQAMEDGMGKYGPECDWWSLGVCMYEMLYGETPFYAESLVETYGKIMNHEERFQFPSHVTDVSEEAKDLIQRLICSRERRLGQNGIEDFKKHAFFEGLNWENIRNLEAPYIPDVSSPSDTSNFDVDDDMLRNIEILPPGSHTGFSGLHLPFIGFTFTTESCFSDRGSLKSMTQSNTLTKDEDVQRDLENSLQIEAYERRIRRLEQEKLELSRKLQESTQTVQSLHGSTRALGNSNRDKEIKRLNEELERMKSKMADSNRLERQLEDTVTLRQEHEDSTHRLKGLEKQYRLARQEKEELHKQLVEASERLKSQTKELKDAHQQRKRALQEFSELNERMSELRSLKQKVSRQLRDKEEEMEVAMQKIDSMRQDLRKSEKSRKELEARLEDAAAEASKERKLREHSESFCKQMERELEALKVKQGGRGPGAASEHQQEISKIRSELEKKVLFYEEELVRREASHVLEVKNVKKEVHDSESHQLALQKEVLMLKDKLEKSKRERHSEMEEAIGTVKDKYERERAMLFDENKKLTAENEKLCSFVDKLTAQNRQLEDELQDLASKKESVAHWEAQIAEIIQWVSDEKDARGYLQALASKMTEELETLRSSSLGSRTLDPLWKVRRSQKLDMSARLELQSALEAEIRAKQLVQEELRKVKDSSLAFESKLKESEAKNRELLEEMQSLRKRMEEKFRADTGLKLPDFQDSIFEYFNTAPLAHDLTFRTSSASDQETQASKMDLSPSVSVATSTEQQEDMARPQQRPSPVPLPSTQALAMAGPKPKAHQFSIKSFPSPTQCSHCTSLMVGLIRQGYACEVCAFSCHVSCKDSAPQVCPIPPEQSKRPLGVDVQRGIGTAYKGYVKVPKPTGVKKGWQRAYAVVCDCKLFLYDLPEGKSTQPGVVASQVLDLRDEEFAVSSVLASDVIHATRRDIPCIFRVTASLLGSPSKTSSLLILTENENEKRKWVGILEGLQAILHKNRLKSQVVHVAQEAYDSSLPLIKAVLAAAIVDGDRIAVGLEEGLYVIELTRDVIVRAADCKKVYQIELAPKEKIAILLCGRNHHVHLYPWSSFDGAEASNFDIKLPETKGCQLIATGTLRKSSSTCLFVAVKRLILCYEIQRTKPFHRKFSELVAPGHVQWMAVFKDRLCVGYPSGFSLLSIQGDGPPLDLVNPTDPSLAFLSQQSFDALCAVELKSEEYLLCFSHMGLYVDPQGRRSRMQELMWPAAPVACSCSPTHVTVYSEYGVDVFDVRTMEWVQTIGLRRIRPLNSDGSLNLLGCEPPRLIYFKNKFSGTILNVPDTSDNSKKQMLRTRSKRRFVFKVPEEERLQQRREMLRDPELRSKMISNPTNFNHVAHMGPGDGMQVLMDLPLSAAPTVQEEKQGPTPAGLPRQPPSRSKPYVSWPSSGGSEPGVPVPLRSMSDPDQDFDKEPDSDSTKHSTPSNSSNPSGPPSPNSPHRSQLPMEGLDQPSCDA
UniProt P47757, sequence (P47757 whole entry): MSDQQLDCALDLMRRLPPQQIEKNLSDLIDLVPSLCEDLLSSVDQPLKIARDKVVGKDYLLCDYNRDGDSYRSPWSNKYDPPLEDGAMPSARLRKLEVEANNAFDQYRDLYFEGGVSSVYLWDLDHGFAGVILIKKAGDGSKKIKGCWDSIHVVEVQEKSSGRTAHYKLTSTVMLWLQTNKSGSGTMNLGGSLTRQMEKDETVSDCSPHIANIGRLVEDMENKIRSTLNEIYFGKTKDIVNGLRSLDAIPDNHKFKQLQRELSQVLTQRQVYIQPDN

| Target | log2 fold change |
| --- | --- |
| UniProt Q9D710 (peptide sequence: EFNLNELYQR, peptide start residue: 254) | -0.349 |
| UniProt O35492 (peptide sequence: MLEFDPAQR, peptide start residue: 600) | -1.13 |
| UniProt Q62120 (peptide sequence: VLPQDKEYYK, peptide start residue: 1000) | -1.02 |
| UniProt P47757 (peptide sequence: QMEKDETVSDCSPHIANIGR, peptide start residue: 196) | -1.11 |
| UniProt Q9Z1R3 (peptide sequence: TEGRPDMK, peptide start residue: 115) | 1.56 |
| UniProt Q9DCQ2 (peptide sequence: VTMATHPDGFRLEGPLAAAHSSGPR, peptide start residue: 152) | -0.804 |
| UniProt Q7TT50 (peptide sequence: FQFPSHVTDVSEEAK, peptide start residue: 300) | -1.06 |
